Assay results from PubChem BioAssay (EPA / NIEHS).
Results filed as inconclusive are left out. Activity calls are given as the source filed them. The calls were made as follows: active = hit-call score of the fitted dose curve at least 0.9, where 1 is the maximum; inconclusive = response in the unintended direction; inactive = score below 0.9.

How the values were obtained:
[1] = molecular target: human Dual Specificity Protein Phosphatase 3 (DUSP3), DUSP3 (gene 1845) (UniProt P51452); experiment: NVS_ENZ_hDUSP3: NovaScreen (NVS) Enzymatic Assay for human Dual Specificity Protein Phosphatase 3 (DUSP3) (AID 2283152);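 also: phosphatase activity of recombinant human DUSP3 on a fluorogenic substrate without cells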
Method in brief: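 Cell-free assay with recombinant human DUSP3 and fluorogenic substrate, read by fluorescence intensity. Primary screen ran duplicate at 25 uM; actives followed up in concentration series; loss of signal versus DMSO scored.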

[2] = molecular target: human Esterase Plasma (ES), BCHE (gene 590) (UniProt P06276); experiment: NVS_ENZ_hES: NovaScreen (NVS) Enzymatic Assay for human Esterase Plasma (ES) (AID 2283157)
Method in brief: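 Esterase from human plasma, cell-free, colorimetric absorbance read 0.25 h after dosing. Screened at 25 uM in duplicate, with threshold-passing chemicals run in concentration-response up to 50 uM; loss of signal fitted versus DMSO.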

[3] = molecular target: human Elastase, ELANE (gene 1991) (UniProt P08246); experiment: NVS_ENZ_hElastase: NovaScreen (NVS) Enzymatic Assay for human Elastase (AID 2283153)
Method in brief: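 Cell-free elastase from human neutrophils, 1.5 h after dosing, activity read by absorbance. Primary screen in duplicate at 25 uM; hits (e.g., 30% inhibition) rerun in singleton concentration-response up to 50 uM, fitted versus DMSO.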

[4] = molecular target: human Casein Kinase 1-delta (CK1D), CSNK1D (gene 1453) (UniProt P48730); experiment: NVS_ENZ_hCK1D: NovaScreen (NVS) Enzymatic Assay for human Casein Kinase 1-delta (CK1D) (AID 2283148)
Method in brief: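 Recombinant human CK1-delta, cell-free; fluorescent substrate with electrophoretic mobility-shift separation of product, read 1 h after dosing. Single 25 uM duplicate screen, then concentration-response up to 50 uM; loss of signal vs DMSO.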

[5] = molecular target: human Colony Stimulating Factor 1 Receptor (CSF1R), CSF1R (gene 1436) (UniProt P07333); experiment: NVS_ENZ_hCSF1R: NovaScreen (NVS) Enzymatic Assay for human Colony Stimulating Factor 1 Receptor (CSF1R) (AID 2283150)
Method in brief: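 Cell-free recombinant human CSF1R kinase with fluorescent substrate, product separated by electrophoretic mobility shift; read 1 h after dosing. Primary screen at 25 uM in duplicate, actives then in concentration-response up to 50 uM, relative to DMSO.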

[6] = molecular target: human Caspase 8 (CASP8), CASP8 (gene 841) (UniProt Q14790); experiment: NVS_ENZ_hCASP8: NovaScreen (NVS) Enzymatic Assay for human Caspase 8 (CASP8) (AID 2283146)
Method in brief: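 E. coli-expressed enzyme was used in a cell-free fluorogenic substrate assay read 1 h after dosing. Loss of signal was scored relative to DMSO, and the primary screen was run in duplicate at 25 uM.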

[7] = molecular target: human Epidermal Growth Factor Receptor (EGFR), EGFR (gene 1956) (UniProt P00533); experiment: NVS_ENZ_hEGFR: NovaScreen (NVS) Enzymatic Assay for human Epidermal Growth Factor Receptor (EGFR) (AID 2283151)
Method in brief: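 Cell-free kinase assay, fluorescence plus electrophoretic mobility shift separating substrate and product, read 1 hour after dosing; loss of signal vs DMSO. Duplicate screen at 25 uM, then concentration-response to 50 uM.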

[8] = molecular target: human Ephrin type-B Receptor 2 (EphB2), EPHB2 (gene 2048) (UniProt P29323); experiment: NVS_ENZ_hEphB2: NovaScreen (NVS) Enzymatic Assay for human Ephrin type-B Receptor 2 (EphB2) (AID 2283156)
Method: (§1) NVS_ENZ_hEphB2 is a biochemical, single-readout assay that uses extracted gene-proteins in a cell-free assay. Measurements were taken 1 hour after chemical dosing in a 384-well plate.NVS_ENZ_hEphB2 is one of one assay component(s) measured or calculated from the NVS_ENZ_hEphB2 assay. It is designed to make measurements of enzyme activity, a form of enzyme reporter, as detected with fluorescence intensity signals by Fluorescence and electrophoretic mobility shift technology.Data from the assay component NVS_ENZ_hEphB2 was analyzed into 1 assay endpoint. This assay endpoint, NVS_ENZ_hEphB2, was analyzed in the positive analysis fitting direction relative to DMSO as the negative control and baseline of activity. Using a type of enzyme reporter, loss-of-signal activity can be used to understand changes in the enzymatic activity as they relate to the gene EPHB2. Furthermore, this assay endpoint can be referred to as a primary readout, because this assay has produced multiple assay endpoints where this one serves a enzymatic activity function. To generalize the intended target to other relatable targets, this assay endpoint is annotated to the kinase intended target family, where the subfamily is receptor tyrosine kinase. […]

[9] = molecular target: human Aurora Kinase A - serine/threonine-protein Kinase 6 (AurA), AURKA (gene 6790) (UniProt O14965); experiment: NVS_ENZ_hAurA: NovaScreen (NVS) Enzymatic Assay for human Aurora Kinase A - serine/threonine-protein Kinase 6 (AurA) (AID 2283142)
Method: as §1, with “NVS_ENZ_hAurA” for “NVS_ENZ_hEphB2”, “plate.NVS_ENZ_hAurA” for “plate.NVS_ENZ_hEphB2”, “NVS_ENZ_hAurA,” for “NVS_ENZ_hEphB2,”, “AURKA.” for “EPHB2.”, “serine/threonine” for “receptor tyrosine”

[10] = molecular target: human AKT serine/threonine Kinase 2 (AKT2), AKT2 (gene 208) (UniProt P31751); experiment: NVS_ENZ_hAKT2: NovaScreen (NVS) Enzymatic Assay for human AKT serine/threonine Kinase 2 (AKT2) (AID 2283141)
Method in brief: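 Cell-free fluorescence/electrophoretic mobility shift readout of recombinant human AKT2 activity, 1 h after chemical dosing. Duplicate primary screen at 25 uM, then singleton concentration-response up to 50 uM; loss of signal versus DMSO baseline.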

Sequence of human Esterase Plasma (ES), BCHE (gene 590) (P06276 whole entry, looked up): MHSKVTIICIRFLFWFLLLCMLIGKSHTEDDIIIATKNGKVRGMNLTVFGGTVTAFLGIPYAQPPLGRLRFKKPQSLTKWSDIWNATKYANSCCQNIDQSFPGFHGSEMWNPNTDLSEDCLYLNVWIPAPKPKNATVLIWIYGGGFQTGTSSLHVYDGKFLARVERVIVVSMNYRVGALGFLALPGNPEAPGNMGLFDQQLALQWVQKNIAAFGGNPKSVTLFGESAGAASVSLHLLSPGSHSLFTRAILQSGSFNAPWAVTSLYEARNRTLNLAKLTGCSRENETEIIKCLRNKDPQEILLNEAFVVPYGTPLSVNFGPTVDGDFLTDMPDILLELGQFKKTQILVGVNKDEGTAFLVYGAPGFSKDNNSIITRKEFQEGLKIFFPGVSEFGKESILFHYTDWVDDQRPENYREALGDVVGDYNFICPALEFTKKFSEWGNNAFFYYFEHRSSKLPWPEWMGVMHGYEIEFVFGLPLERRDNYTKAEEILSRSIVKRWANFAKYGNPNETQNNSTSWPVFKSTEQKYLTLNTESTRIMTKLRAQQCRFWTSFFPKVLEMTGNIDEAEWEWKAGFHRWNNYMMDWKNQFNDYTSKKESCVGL
Sequence of human Dual Specificity Protein Phosphatase 3 (DUSP3), DUSP3 (gene 1845) (P51452 whole entry, looked up): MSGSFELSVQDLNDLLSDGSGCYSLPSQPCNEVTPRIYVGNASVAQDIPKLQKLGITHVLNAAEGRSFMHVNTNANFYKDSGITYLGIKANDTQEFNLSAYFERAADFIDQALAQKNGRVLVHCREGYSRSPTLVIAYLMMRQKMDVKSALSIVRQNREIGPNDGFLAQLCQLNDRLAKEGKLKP
Sequence of human Elastase, ELANE (gene 1991) (P08246 whole entry, looked up): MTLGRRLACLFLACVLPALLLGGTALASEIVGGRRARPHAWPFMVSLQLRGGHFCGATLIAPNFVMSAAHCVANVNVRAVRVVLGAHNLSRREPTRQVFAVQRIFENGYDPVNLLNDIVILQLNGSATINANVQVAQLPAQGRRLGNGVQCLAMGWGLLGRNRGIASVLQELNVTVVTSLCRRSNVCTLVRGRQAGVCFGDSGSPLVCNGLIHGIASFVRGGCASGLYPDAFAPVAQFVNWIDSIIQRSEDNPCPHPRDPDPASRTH
Sequence of human Casein Kinase 1-delta (CK1D), CSNK1D (gene 1453) (P48730 whole entry, looked up): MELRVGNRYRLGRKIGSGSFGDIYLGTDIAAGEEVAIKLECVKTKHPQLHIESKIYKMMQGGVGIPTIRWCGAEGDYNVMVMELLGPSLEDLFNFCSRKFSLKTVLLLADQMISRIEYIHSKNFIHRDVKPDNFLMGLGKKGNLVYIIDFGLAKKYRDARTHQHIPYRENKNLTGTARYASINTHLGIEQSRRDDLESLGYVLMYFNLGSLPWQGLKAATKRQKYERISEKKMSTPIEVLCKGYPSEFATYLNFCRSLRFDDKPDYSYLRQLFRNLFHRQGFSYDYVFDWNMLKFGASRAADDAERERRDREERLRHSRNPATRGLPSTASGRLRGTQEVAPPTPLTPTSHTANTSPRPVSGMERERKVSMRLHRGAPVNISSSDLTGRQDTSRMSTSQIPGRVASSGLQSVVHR
Sequence of human Colony Stimulating Factor 1 Receptor (CSF1R), CSF1R (gene 1436) (P07333 whole entry, looked up): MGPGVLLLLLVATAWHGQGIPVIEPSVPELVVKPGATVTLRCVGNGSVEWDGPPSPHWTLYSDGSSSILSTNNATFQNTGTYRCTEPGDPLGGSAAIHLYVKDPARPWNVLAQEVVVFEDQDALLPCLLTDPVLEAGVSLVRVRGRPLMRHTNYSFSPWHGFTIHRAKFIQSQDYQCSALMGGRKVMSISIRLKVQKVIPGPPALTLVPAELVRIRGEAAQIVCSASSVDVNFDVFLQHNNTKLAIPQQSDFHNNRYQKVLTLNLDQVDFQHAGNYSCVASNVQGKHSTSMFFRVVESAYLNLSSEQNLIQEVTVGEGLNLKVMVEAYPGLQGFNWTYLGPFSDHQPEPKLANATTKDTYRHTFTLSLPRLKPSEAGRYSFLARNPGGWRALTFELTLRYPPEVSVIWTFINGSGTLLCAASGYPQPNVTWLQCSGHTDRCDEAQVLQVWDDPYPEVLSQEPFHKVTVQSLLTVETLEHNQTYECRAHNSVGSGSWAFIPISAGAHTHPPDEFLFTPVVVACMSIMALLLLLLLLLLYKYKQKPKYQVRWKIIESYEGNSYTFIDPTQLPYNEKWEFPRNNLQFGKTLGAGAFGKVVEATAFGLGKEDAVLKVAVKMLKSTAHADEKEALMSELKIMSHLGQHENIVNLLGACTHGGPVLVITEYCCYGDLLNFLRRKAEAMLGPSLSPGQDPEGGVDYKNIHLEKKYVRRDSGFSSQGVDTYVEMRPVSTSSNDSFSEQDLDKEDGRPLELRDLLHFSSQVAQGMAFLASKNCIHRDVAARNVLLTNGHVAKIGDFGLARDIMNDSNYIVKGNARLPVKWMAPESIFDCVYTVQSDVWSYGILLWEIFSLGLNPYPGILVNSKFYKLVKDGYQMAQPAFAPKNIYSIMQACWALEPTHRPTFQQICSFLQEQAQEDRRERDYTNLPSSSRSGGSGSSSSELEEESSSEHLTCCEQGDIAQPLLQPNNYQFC
Sequence of human Epidermal Growth Factor Receptor (EGFR), EGFR (gene 1956) (P00533 whole entry, looked up): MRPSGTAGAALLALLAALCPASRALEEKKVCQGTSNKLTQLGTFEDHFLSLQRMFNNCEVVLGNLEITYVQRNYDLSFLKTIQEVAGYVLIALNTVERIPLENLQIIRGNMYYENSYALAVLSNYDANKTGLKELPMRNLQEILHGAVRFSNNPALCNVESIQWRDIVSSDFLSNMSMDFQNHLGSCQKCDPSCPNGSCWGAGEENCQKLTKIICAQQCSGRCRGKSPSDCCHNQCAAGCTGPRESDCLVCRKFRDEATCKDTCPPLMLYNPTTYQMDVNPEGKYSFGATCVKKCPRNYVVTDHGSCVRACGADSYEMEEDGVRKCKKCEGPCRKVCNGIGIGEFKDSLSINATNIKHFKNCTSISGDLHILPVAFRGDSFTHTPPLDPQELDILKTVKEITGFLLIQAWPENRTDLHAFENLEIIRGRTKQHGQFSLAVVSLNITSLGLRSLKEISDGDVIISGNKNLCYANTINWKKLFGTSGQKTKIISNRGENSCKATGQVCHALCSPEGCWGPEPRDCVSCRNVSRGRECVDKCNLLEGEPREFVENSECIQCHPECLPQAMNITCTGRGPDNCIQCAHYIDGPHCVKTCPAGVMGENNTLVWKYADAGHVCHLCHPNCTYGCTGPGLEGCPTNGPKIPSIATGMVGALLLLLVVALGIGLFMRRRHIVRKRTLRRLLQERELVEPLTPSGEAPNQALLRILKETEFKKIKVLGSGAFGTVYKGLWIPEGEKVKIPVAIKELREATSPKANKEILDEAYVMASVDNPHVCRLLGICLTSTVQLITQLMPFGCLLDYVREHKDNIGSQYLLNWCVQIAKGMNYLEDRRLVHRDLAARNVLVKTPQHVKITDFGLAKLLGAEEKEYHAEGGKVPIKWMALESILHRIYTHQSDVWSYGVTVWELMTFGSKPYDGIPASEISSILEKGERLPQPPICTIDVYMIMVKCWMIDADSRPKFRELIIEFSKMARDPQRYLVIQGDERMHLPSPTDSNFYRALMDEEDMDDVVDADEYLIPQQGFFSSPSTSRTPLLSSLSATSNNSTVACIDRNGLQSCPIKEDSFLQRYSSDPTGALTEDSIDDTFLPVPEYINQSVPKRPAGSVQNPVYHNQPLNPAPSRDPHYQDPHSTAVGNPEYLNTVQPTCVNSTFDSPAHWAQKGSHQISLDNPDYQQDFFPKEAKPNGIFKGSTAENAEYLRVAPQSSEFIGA
Sequence of human AKT serine/threonine Kinase 2 (AKT2), AKT2 (gene 208) (P31751 whole entry, looked up): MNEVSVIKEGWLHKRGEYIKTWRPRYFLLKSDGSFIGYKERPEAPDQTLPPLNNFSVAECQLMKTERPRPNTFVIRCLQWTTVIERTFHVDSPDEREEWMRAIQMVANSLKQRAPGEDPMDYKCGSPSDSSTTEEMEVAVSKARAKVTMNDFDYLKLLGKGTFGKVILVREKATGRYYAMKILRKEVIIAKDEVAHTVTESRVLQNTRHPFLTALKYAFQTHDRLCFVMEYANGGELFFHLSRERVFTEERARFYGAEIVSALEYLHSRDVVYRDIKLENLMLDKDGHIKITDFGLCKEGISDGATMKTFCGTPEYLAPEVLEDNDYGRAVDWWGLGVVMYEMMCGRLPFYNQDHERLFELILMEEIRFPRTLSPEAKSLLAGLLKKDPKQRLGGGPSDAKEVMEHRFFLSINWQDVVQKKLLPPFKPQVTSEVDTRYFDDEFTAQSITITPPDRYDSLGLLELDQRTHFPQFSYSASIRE
Sequence of human Aurora Kinase A - serine/threonine-protein Kinase 6 (AurA), AURKA (gene 6790) (O14965 whole entry, looked up): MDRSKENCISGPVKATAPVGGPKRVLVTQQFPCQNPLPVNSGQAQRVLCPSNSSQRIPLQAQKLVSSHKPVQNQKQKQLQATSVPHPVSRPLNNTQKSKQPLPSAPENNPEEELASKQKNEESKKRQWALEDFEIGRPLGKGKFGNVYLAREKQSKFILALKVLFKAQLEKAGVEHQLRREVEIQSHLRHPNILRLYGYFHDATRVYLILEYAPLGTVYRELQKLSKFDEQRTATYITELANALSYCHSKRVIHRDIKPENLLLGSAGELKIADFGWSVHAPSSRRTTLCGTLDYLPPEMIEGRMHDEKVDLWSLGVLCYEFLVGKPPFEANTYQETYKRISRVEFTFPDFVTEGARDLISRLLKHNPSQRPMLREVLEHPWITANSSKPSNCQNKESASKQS
Sequence of human Caspase 8 (CASP8), CASP8 (gene 841) (Q14790 whole entry, looked up): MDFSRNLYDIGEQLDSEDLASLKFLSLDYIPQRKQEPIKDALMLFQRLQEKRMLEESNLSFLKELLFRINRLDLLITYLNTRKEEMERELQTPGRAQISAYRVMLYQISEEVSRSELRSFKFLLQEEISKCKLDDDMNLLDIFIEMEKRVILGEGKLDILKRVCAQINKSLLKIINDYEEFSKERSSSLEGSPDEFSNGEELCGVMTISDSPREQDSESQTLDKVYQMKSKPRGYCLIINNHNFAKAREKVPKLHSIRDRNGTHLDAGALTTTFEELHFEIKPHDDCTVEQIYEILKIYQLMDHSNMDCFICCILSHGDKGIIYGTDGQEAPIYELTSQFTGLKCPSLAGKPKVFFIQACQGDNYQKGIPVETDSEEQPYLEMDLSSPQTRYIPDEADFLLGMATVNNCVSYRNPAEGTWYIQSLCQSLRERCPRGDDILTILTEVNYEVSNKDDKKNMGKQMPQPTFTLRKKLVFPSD

Compound: Nc1ncc([N+](=O)[O-])s1
- AC50 [1]: 2.36 µM (active)

Compound: Nc1cccc2ccccc12
- AC50 [1]: 17 µM (active)

Compound: CCOP(=S)(OCC)Oc1nc(Cl)c(Cl)cc1Cl
- AC50 [1]: 6.51 µM (active)
- AC50 [2]: 25 µM (active)

Compound: COc1cc(-c2ccc(N)c(OC)c2)ccc1N
- AC50 [1]: 7.49 µM (active)
- AC50 [3]: 20.5 µM (active)

Compound: CCCCCCCCc1ccc(O)cc1
- outcome [4]: inactive
- outcome [5]: inactive

Compound: C=C(C)C(=O)[O][Sn]([CH2]CCC)([CH2]CCC)[CH2]CCC
- AC50 [1]: 10.9 µM (active)
- outcome [3]: inactive

Compound: CC(=O)[O][Hg][c]1ccccc1
- AC50 [6]: 8.22 µM (active)
- AC50 [7]: 9.71 µM (active)
- outcome [2]: inactive

Compound: O=C(O)C(Cl)(Cl)Cl
- outcome [8]: inactive

Compound: COP(=S)(OC)Oc1cc(Cl)c(Cl)cc1Cl
- AC50 [1]: 11.8 µM (active)

Compound: O=C1C2(Cl)C3(Cl)C4(Cl)C(Cl)(Cl)C5(Cl)C3(Cl)C1(Cl)C5(Cl)C24Cl (centres undefined)
- outcome [9]: inactive

Compound: O=[N+]([O-])c1ccc(O)c([N+](=O)[O-])c1
- outcome [4]: inactive

Compound: CCOP(=S)(OCC)SCSP(=S)(OCC)OCC
- AC50 [1]: 6.76 µM (active)
- outcome [2]: inactive

Compound: CC(C)(OO)c1ccccc1
- outcome [10]: inactive

Compound: COP(=S)(OC)Oc1ccc(S(=O)(=O)N(C)C)cc1
- AC50 [1]: 7.43 µM (active)
- AC50 [2]: 20 µM (active)

Compound: ClC1(Cl)C2(Cl)C3(Cl)C4(Cl)C(Cl)(Cl)C5(Cl)C3(Cl)C1(Cl)C5(Cl)C24Cl (centres undefined)
- outcome [10]: inactive
- outcome [5]: inactive
- outcome [7]: inactive
- outcome [1]: inactive
- AC50 [3]: 1.1 µM (active)

Compound: CCN1CCC2(CC1)COc1cc3c(cc12)N(C(=O)c1ccc(-c2ccc(-c4nnc(C)o4)cc2C)cc1)CC3
- AC50 [2]: 28.3 µM (active)

Compound: CCC(=O)C(CC(C)N(C)C)(c1ccccc1)c1ccccc1 (centres undefined)
- AC50 [2]: 15.6 µM (active)
